Compound activity: PubChem BioAssay, National Center for Advancing Translational Sciences (NCATS)
VDR inhibitor – Inhibitors of the vitamin D receptor (VDR): qHTS | Vitamin D3 receptor (Homo sapiens), P11473 | VDR-SRC2-3 peptide fluorescence polarization, 2 h | Potency, µM, without a hit: max response, negative = inhibition, most hits filed as inhibitors | 400,000 tested, 0.93% active; note: potency is the fitted concentration of half-maximal effect; % is set by controls: 0 for no effect and ±100 for the full control effect
Target sequence (P11473 whole entry, looked up): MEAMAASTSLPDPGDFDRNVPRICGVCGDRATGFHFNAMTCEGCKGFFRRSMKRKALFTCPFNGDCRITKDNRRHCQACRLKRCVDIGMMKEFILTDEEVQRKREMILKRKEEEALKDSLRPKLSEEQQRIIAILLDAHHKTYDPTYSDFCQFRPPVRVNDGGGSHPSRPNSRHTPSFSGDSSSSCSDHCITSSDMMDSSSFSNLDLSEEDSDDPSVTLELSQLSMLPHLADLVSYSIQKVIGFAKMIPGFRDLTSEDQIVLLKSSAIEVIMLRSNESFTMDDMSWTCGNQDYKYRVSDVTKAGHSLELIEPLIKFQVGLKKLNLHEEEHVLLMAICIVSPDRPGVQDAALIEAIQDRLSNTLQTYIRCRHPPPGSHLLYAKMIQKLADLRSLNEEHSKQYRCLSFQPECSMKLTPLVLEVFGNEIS
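After 23 nl compound addition and a short centrifugation, plates sat for 2 hours at ambient temperature; polarization of fluorescence then indicated loss of VDR binding to peptide SRC2-3.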
MBNL1-CUG inh – qHTS Assay for Inhibitors of MBNL1-poly(CUG) RNA binding; Muscleblind-like protein 1 (Homo sapiens), Q9NR56; 280,000 tested, 0.036% active; TR-FRET MBNL1-His/biotin-(CUG)12 binding, 665/545 ratio; Potency, µM (highest dose often 57.5 µM), for inactives: at the highest dose activity change, negative = inhibition, most hits filed as inhibitors; AID 2675, 2010; active = well fitted inhibition curve with a large enough effect in the signal ratio, with a control signal flat, not every such curve was filed as active; inconclusive = small, poorly fitted or top-dose-only effect, or effect the other way, or a change in a side signal; inactive = no such curve, though single readings can be large or run the other way; the % refers to the signal ratio; note: potency is the fitted concentration of half-maximal effect; % is set by controls: 0 for no effect and ±100 for the full control effect
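Ratiometric TR-FRET (665 over 545 nm, excitation 340 nm) tracks disruption of MBNL1-His/biotin-(CUG)12 complex after 60 min at room temperature, with compounds at 92 nM to 58 uM final.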
hERG WT inh – qHTS for Inhibitors of KCHN2 3.1: Wildtype qHTS | Voltage-gated inwardly rectifying potassium channel KCNH2 (Homo sapiens), Q12809 | U2OS, BacMam KCNH2, thallium flux FluxOr; stronger effect = lower value | activity change, % at 1.84 µM | 340,000 tested, 0.37% active;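 active = maximum activity change below -70%; inconclusive = maximum activity change between -70% and -50%; inactive = maximum activity change above -50%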; note: % is set by controls: 0 for no effect and ±100 for the full control effect
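U2OS cells transduced with wild-type KCNH2 virus are loaded with FluxOr dye for 45 min, and thallium flux is measured in kinetic reads before and after stimulation buffer. Rate constants are normalized to DMSO controls.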
CBFb RUNX1 block – qHTS Assay for Compounds Blocking the Interaction Between CBF-beta and RUNX1 for the Treatment of Acute Myeloid Leukemia. 230,000 tested, under 10 active. Potency, µM (doses to about 59.8 µM), for the others: at the top dose activity, negative = inhibition, most hits filed as inhibitors. AlphaScreen CBFb-His/RUNX1-biotin binding, biochemical; note: % of control where 0% means no effect
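Inhibition was taken as any reduction in AlphaScreen signal from the CBF-beta–RUNX1 pair (His and biotin tags, 30 nM each), measured after compound (15 min) and bead (90 min) incubations at room temperature.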
KCNH2 3.1 inh – qHTS for Inhibitors of KCHN2 3.1: Mutant qHTS. 340,000 tested, 0.95% active. U2OS KCNH2 3.1, thallium flux FluxOr; stronger effect = lower value. Potassium voltage-gated channel subfamily H member 2, brain isoform KCNH2 3.1 (human). activity change, % (tested at about 1.8 µM);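 active = maximum activity change below -70%; inconclusive = maximum activity change from -70% to -50%; inactive = maximum activity change above -50%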;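 note: thallium influx rate constant from kinetic fluorescence after stimulation buffer; % is set by controls: 0 for no effect and ±100 for the full control effect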
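Steps: virus added to U2OS suspension (4 h, RT, dark); medium with 10% FBS added, cells plated, 37 C overnight; FluxOr/Red40 loading buffer 45 min RT; stimulation buffer, 2 min kinetic read; rate constant normalized.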
PLK1 PBD block – qHTS for Inhibitors of PLK1-PDB (polo-like kinase 1 - polo-box domain): Primary Screen; Serine/threonine-protein kinase PLK1 (Homo sapiens), P53350; Plk1 PBD binding of FITC phosphopeptide, fluorescence polarization; Potency, µM, inactives show max response, negative = inhibition, usual class: inhibitors; 360,000 tested, 2.8% active; AID 720504, 2013; note: potency is the fitted concentration of half-maximal effect; series mostly up to about 57 µM; % is set by controls: 0 for no effect and ±100 for the full control effect; nearly all actives have a fitted effect of over 65% in size
Starred values were filed as active, the others as inactive; ? = inconclusive; · = no result shown; [ ] = remark or other dose. Most compounds without a hit are left out; they make up all but 3.8% or so of the library. Unless noted, calls come from the whole dose curve; as a rule, active = well fitted curve in the direction sought with a large enough effect; inconclusive = small, poorly fitted or top-dose-only effect, or another doubt; inactive = no such curve, though single readings can be large; an effect the other way counts as inactive or inconclusive.

SMILES | VDR inhibitor | MBNL1-CUG inh | hERG WT inh | CBFb RUNX1 block | KCNH2 3.1 inh | PLK1 PBD block
Nc1nc(CN2CCN(c3ccccc3F)CC2)nc(Nc2ccccc2)n1 | 12% | 6% | 25 | -6% | -27 | -9%
COc1ccccc1-c1cc(Nc2ccn[nH]2)ncn1 | 45µM* | · | · | · | · | ·
Cc1cc(SCC(=O)c2ccc(Cl)cc2)nc(=O)[nH]1 | ? | ? | -4 | · | -8 | 24µM*
CC[C@H](C)[C@H](NC(=O)[C@H](Cc1ccc(O)cc1)NC(=O)[C@@H](NC(=O)[C@H](CCCNC(=N)N)NC(=O)[C@@H](N)CC(=O)O)C(C)C)C(=O)N[C@@H](Cc1cnc[nH]1)C(=O)N1CCC[C@H]1C(=O)N[C@@H](Cc1ccccc1)C(=O)N[C@@H](Cc1cnc[nH]1)C(=O)N[C@@H](CC(C)C)C(=O)N[C@@H](CC(C)C)C(=O)N[C@H](C(=O)N[C@@H](Cc1ccc(O)cc1)C(=O)N[C@@H](CO)C(=O)O)C(C)C | 1% | · | · | 4% | · | ·
O=c1[nH]c(-c2ccc(Cl)cc2)cs1 | -9% | 8% | -4 | 5% | 0 | -13%
O=C(N/N=C/c1cc(Br)c(O)c(Br)c1)c1cc2c(ccc3ccccc32)o1 | -16% | 8% | 0 | · | -12 | 21µM*
Cc1cc(NC(=O)CCCS(=O)(=O)c2nc(-c3cccs3)cc(C(F)(F)F)n2)no1 | 18µM* | 27% | -3 | -6% | -6 | ?
CCOc1ccc(-n2c(-c3ccc(OC)cc3)c[n+]3c2CCCCC3)cc1 | -2% | -5% | -20 | 1% | -32 | 1%
CCNc1ccc(C(=O)OCC(=O)N2CCCC2)cc1[N+](=O)[O-] | ? | ? | 10 | · | -2 | 27µM*
CCN1C(=O)[C@H]2[C@@H](c3ccc(C)cc3)N3C(=O)N(c4ccc(OC)cc4)C(=O)[C@@]3(C)[C@H]2C1=O | -20% | 1% | -15 | · | -6 | 21µM*
CCOC(=O)c1c(N)sc(C(=O)Nc2ccccc2)c1C | ? | -2% | 5 | -3% | -1 | 21µM*
Cc1ccc(S(=O)(=O)NNc2c3ccccc3nc3ccc(Cl)cc23)cc1 | · | · | -14 | · | -2 | -12%
CC(=O)Nc1ccc(C)cc1 | -19% | · | -5 | 28%[21.7 µM] | 10 | -8%
O=C(/C=C/c1ccco1)Nc1cccc(C(=O)Nc2ccccc2C(=O)O)c1 | ? | · | 3 | ? | -8 | 21µM*
O=C(Cn1cnc2ccccc2c1=O)Nc1nc2ccccc2s1 | -8% | -2% | -3 | -2% | -97* | -5%
Cc1ccc(-n2c(=O)c3c(cnn3C)n(Cc3ccccc3F)c2=O)cc1 | 3% | · | · | · | · | ·
O=S(=O)(c1ccc2nc(Nc3ccc(Br)cc3F)ccc2c1)N1CCCCC1 | 3% | · | · | · | · | ·
Nc1nc(=S)c2ncn([C@@H]3O[C@H](CO)[C@@H](O)[C@H]3O)c2[nH]1 | -22% | · | -13 | · | 7 | 21µM*
O=C(O)c1ccccc1NS(=O)(=O)c1cccc(C(F)(F)F)c1 | -3% | -3% | 69 | 5% | 1 | -6%
COc1ccc(C(=O)CC(=O)c2ccc(C(C)(C)C)cc2)cc1 | -16% | · | 5 | ? | -8 | -11%
CCc1ccc([C@@H]2CC=C(C(=O)O)[C@H](c3ccc(Br)cc3)N2S(=O)(=O)c2ccc(C)cc2)cc1 | ? | · | -18 | · | · | 27µM*
COc1ccc(OCc2nnc(SCC(=O)N3CCCc4ccccc43)n2-c2ccc(C)cc2)cc1 | 22% | -1% | 7 | -19% | -83* | -4%
CC(=O)Nc1ccc(OC(=O)c2cccs2)cc1 | 3% | -3% | -7 | 5% | -93* | -18%
COc1cccc(C(=O)NCCSCc2ccccc2Cl)c1 | 1% | -3% | -3 | · | 35 | -13%
COC(=O)CSC1=C(C#N)C(c2ccc(C(C)C)cc2)CC(=O)N1 (stereo unspecified) | -4% | 28% | 8 | -2% | 6 | -17%
SMILES | VDR inhibitor | MBNL1-CUG inh | hERG WT inh | CBFb RUNX1 block | KCNH2 3.1 inh | PLK1 PBD block
COc1ccc2c(c1)sc1ncc(C(=O)NCc3ccccc3F)c(=O)n12 | 25% | · | · | · | · | ·
Cc1ccc(CN2CCC(c3nc4ccc(Cl)cc4[nH]3)CC2)cc1 | 1% | -12% | -132* | 1% | -93* | -7%
CCCCOc1ccc(C(=O)NCCc2sc3nc(-c4ccc(OC)cc4)nn3c2C)cc1 | 9% | · | · | · | · | ·
COc1ccc(NC(=O)O/N=C2/CCCc3ccc(OC)cc32)cc1 | 45µM* | -7% | -5 | 2% | 2 | 15µM*
CC(C)(C)C1=CC(=O)C(N2CCOCC2)=CC1=O | -9% | ? | -8 | -5% | 2 | -3%
COc1cc(NC(=O)c2ccccn2)cc(OC)c1OC | ? | -4% | · | -4% | 26 | 6.7µM*
COc1ccc(C)cc1NC(=O)C(Sc1nnc(Nc2cc(C)ccc2OC)s1)c1ccccc1 (stereo unspecified) | 2% | 4% | -121* | -19% | -11 | -19%
Nc1nc(CN2CCN(C(c3ccccc3)c3ccccc3)CC2)nc(Nc2ccccc2)n1 | -7% | 1% | -25 | -17% | -98* | 3%
N#Cc1nc(-c2ccc(COc3ccc(Cl)cc3)o2)oc1N1CCCCC1 | 0% | · | · | · | · | ·
CC1=NN(C(=O)c2cc(C)nn2C)C(O)(C(F)(F)F)C1 (stereo unspecified) | 3% | 8%[11.5 µM] | 0 | 5% | -7 | 0%
O=C(Nc1ncccc1O)c1ccc(Oc2ccccc2)cc1 | ? | 26% | -13 | · | -10 | 30µM*
CCOC(=O)C1CCN(C(=O)c2ccccc2NC(=O)c2ccc(Cl)cc2)CC1 | ? | -15% | 3 | 6% | -17 | 15µM*
COC(=O)c1sc(N2C(=O)c3oc4ccc(C)cc4c(=O)c3C2c2ccc(O)c(OC)c2)nc1C (stereo unspecified) | -4% | · | · | · | · | ·
CCOC(=O)c1c(NC(=O)c2ccc(S(=O)(=O)N3CCCC(C)C3)cc2)sc2c1CC(C)(C)NC2(C)C (stereo unspecified) | -6% | · | · | · | · | ·
CC1(C)NC(=O)N(CC(O)COc2ccccc2-c2ccccc2)C1=O (stereo unspecified) | -16% | -3% | -3 | -4% | 3 | -3%
C/C(=C\C(=O)c1ccccc1)Nc1ccc(Cl)c(Br)c1 | 0% | · | 5 | · | 5 | 27µM*
CC(C(=O)N1CCCCC1)N(C)CC(=O)Nc1ccc(F)c(F)c1F (stereo unspecified) | · | · | 2 | · | 8 | -2%
Nc1ccc(C(=O)Nc2cccc(NC(=O)c3ccc(N)cc3)c2)cc1 | ? | -1% | 8 | · | 0 | 27µM*
CCOC(=O)C1(CCc2ccccc2)CCN(Cc2cccc3nccnc23)CC1 | 0% | -4% | -34 | -2% | -99* | -2%
